Experimental data: PubChem BioAssay (NCI)
About 79,000 compounds went through this panel and 15% of them were active in at least one assay; those are over-represented in the sample as a whole. No stated cut-off is given here; in the data, active means growth inhibition above about 70%; inactive means the rest.

Tests used:
[1] = NCI Yeast Anticancer Drug Screen. Data for the rad50 strain (AID 155);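 further: 0% = growth of vehicle-only cultures of the same strain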; conditions: S. cerevisiae rad50 strain growth inhibition; at 50.0 µM; stronger effect = higher value
Outline: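 Yeast carrying a defined DNA repair defect were exposed to test compounds, and growth was compared with vehicle-treated controls to give percent inhibition.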

[2] = NCI Yeast Anticancer Drug Screen. Data for the mec2-1 strain (AID 157); conditions: S. cerevisiae mec2-1 strain, at 50.0 µM, stronger effect = higher value
Outline: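 Mutant yeast (mec2-1) grown with compound; growth inhibition relative to vehicle control reported.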

[3] = NCI Yeast Anticancer Drug Screen. Data for the sgs1 mgt1 strain (AID 161);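 further: 0% = growth of cultures given vehicle only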; conditions: S. cerevisiae sgs1 mgt1 strain, at 50.0 µM, stronger effect = higher value
Outline: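 This yeast growth screen uses a strain with defined DNA-repair lesions; compound-treated growth is compared with vehicle-treated growth.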

[4] = NCI Yeast Anticancer Drug Screen. Data for the cln2 rad14 strain (AID 165);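 further: 0% = growth equal to vehicle treated cultures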; conditions: S. cerevisiae cln2 rad14 strain, at 50.0 µM, stronger effect = higher value
Outline: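 Readout is yeast growth inhibition versus vehicle-treated controls, using a strain with cln2 and rad14 alterations exposed to compound.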

[5] = NCI Yeast Anticancer Drug Screen. Data for the bub3 strain (AID 167); conditions: S. cerevisiae bub3 mutant strain, at 50.0 µM, stronger effect = higher value
Outline: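 Compounds were applied to a genetically altered yeast strain carrying a cell-cycle control defect. Growth inhibition was scored against vehicle-treated controls.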

[6] = NCI Yeast Anticancer Drug Screen. Data for the mlh1 rad18 strain (AID 175); conditions: S. cerevisiae mlh1 rad18 strain growth inhibition; at 50.0 µM; stronger effect = higher value
Outline: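 Genetically defined yeast (DNA repair-deficient) exposed to compounds; growth inhibition determined relative to vehicle.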

Measured: growth inhibition

Nc1ccccc1N1C(=O)C(Cl)=C(Cl)C1=O
inactive: [1] 39.5% | [2] 5.4% | [3] 21.5% | [4] 14.2% | [5] 3% | [6] 44%

COc1ccc(C2=C(c3ccccc3)C(C)(C)Oc3ccc4ccccc4c32)cc1
inactive: [1] -44.8% | [2] -0.05% | [3] -5.9% | [4] 14.2% | [5] -2.8% | [6] -7.3%

CC(=O)C1=CCC(C(C)C)C1 (stereo not drawn)
inactive: [1] 4.2% | [2] -0.9% | [3] -1.2% | [4] -1.3% | [5] 17.1% | [6] 2%

Nc1nc(-c2ccccc2)cc(-c2cc(-c3ccccc3)nc(N)n2)n1
inactive: [1] 12.8% | [2] -8.35% | [3] -18.9% | [4] -1.5% | [5] -5.95% | [6] 10.3%

C=C(C)[C@@]1(OC(=O)c2cc([N+](=O)[O-])cc([N+](=O)[O-])c2)C[C@@H]2CCCC[C@@H]21
inactive: [1] -43.5% | [2] -26.1% | [3] -15.8% | [4] 5.8% | [5] -7.9% | [6] 2.1%

CCCCCCNC(=O)NC
inactive: [1] -2.3% | [2] -11.5% | [3] -16.8% | [4] -36.2% | [5] -21.1% | [6] -7.05%

O=C1CN(C(=O)c2ccccc2)C(=S)N1
inactive: [1] 22.5% | [2] 6.7% | [3] 11.7% | [4] -17.9% | [5] 4.75% | [6] 4.5%

COc1cc2c3c(c1)CCCN3CCC2
inactive: [1] -40.6% | [2] -17% | [3] -20.5% | [4] -4.95% | [5] 13.2% | [6] -17.6%

Cc1cc(N)c(NC2OC(CO)C(O)C2O)cc1C (stereo not drawn)
inactive: [1] -25.1% | [2] 0.8% | [3] 4.75% | [4] -43.1% | [5] 41.1% | [6] 19.7%

NC(=O)NCC(N)C(=O)O (stereo not drawn)
inactive: [1] -4.75% | [2] -5.2% | [3] -2.3% | [4] 1.55% | [5] 1.55% | [6] -1.9%

CCCCCCCCCCCCCCCCCCOCCCCCC
inactive: [1] -8.65% | [2] -30.1% | [3] -19.8% | [4] 4.2% | [5] -10.3% | [6] -7.55%

CCOC(=O)/C(=C/c1ccc(N(C)C)cc1)N(CC)CC
inactive: [1] -34.2% | [2] -10.2% | [3] -14.9% | [4] 13.4% | [5] 7.25% | [6] -18.6%

Cc1cc(C)[n+](C)c(/C=C\c2ccc(Cl)cc2)n1
inactive: [1] 7.3% | [2] -6.95% | [3] 10.8% | [4] 3% | [5] -4.45% | [6] 12.9%

Cc1cc(C(F)(F)F)cc(-n2nc(NS(=O)(=O)c3cc(C)c(Cl)cc3S)nc2N)n1
inactive: [1] 13.1% | [2] 10.1% | [3] 15.4% | [4] -2.9% | [5] 4.5% | [6] 33.5%

C=CCCCCCCCCCCCC
inactive: [1] -20.1% | [2] 0% | [3] -20.8% | [4] 0.8% | [5] -21.2% | [6] -0.4%

O=c1c2ccccc2c(=O)n2n1C1CCC2C1
inactive: [1] 7.05% | [2] -0.55% | [3] -7.9% | [4] -3.75% | [5] 1.85% | [6] -6.15%

CN(C)C=NCC(O)c1ccccc1 (stereo not drawn)
inactive: [1] 13.3% | [2] 15% | [3] 0% | [4] -3% | [5] -21.2% | [6] -22.1%

O=C(O)CNc1ccc([N+](=O)[O-])cc1C(=O)O
inactive: [1] -1.25% | [2] -1% | [3] 2.75% | [4] 7.4% | [5] -6.7% | [6] -5.95%

CC(C)(C)OC(=O)CC(O)c1ccccc1 (stereo not drawn)
inactive: [1] 3.8% | [2] -2.9% | [3] 3.65% | [4] -2.45% | [5] -3.7% | [6] 20.8%

CC(C)(C)CC(C)(C)N(CSc1ccc2ccccc2c1)CSc1ccc2ccccc2c1
inactive: [1] 20.9% | [2] 4.55% | [3] 21.1% | [4] 13.6% | [5] -0.45% | [6] 17.6%

CC(C)CCOC(=O)C1C(=O)CC(c2ccccc2)C1c1ccccc1 (stereo not drawn)
inactive: [1] 11.1% | [2] 3.5% | [3] -6.35% | [4] -0.15% | [5] 6% | [6] 6.25%

CCCCCCCSCC1OC(n2cnc3c(N)ncnc32)C(O)C1O (stereo not drawn)
inactive: [1] 3.35% | [2] 11.1% | [3] 11.4% | [4] 5.5% | [5] 3.1% | [6] 9.3%

CCN(CC)/N=C\c1c2ccccc2cc2ccccc12
inactive: [1] 19.8% | [2] 11.2% | [3] 7.7% | [4] 9.4% | [5] 13.3% | [6] 60.4%
